Measured values taken from PubChem BioAssay (NCATS).

Experiment: High-throughput drug toxicity screening in the BPDCN cell line Cal-1 (AID 1224825)
Conditions: Cal-1 BPDCN cell viability, qHTS; at 45.8 µM (top of the series) unless noted
Method in brief: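 Viability of the BPDCN line Cal-1 is measured as ATP-based luminescence (CellTiter-Glo) following 48 h incubation with compounds. Percent activity uses DMSO-treated wells as 100% and 9.2 uM bortezomib as 0%.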

| SMILES | viability (% of control) |
| --- | --- |
| O=C(Nc1cccc(Br)c1)c1cccc(S(=O)(=O)N2CCCCCC2)c1 | 76% |
| C[C@H]1[C@H](NC(=O)C(=NOC(C)(C)C(=O)O)c2csc(N)n2)C(=O)N1S(=O)(=O)O | 121% |
| COC1CCC(N(C(=O)C2CCC(C)CC2)c2cc(C3=CCCCC3)sc2C(=O)O)CC1 (stereo not drawn) | 89.2% |
| CCCCCCCCCCCC1=C(O)C(=O)C=C(O)C1=O | 15.1% |
| Cc1c(O)cccc1C(=O)N[C@@H](CSc1ccccc1)[C@H](O)CN1C[C@H]2CCCC[C@@H]2C[C@@H]1C(=O)NC(C)(C)C | 4.13% |
| CNC(=O)c1ccc2cc(C3(O)CCn4cncc43)ccc2c1 (stereo not drawn) | 94.8% |
| Cc1cccc(Nc2nc(-c3ccncc3)cs2)c1 | 82.9% |
| CC(C)C(C)C=CC(C)C1CCC2C3=CC=C4CC(O)CCC4(C)C3CCC21C (stereo not drawn) | 127% |
| O=C1NC(=O)C(=Cc2ccc3nccnc3c2)S1 | 44.1% [at 23.2 µM] |
| Cc1nnc(C(C)C)n1C1C[C@H]2CC[C@@H](C1)N2CC[C@H](NC(=O)C1CCC(F)(F)CC1)c1ccccc1 (stereo partly drawn) | 104% |
| O=c1ccn([C@@H]2O[C@H](CO)[C@H](O)[C@H]2O)c(=O)[nH]1 | 112% |
| C[C@]12CC[C@@H]3c4ccc(O)cc4C[C@@H](CCCCCCCCCS(=O)CCCC(F)(F)C(F)(F)F)[C@H]3[C@H]1CC[C@H]2O (stereo partly drawn) | 108% |
| O=C1NC(=O)C(=Cc2cccc(C(F)(F)F)c2)S1 | 110% |
| O=c1cc(-c2ccccc2)oc2cc(O)cc(O)c12 | 52.1% |
| COC[C@@H](c1ccc(C(F)(F)F)cc1)N1CCN(C2(C)CCN(C(=O)c3c(C)ncnc3C)CC2)C[C@H]1C | 6.85% |
| COc1cccc([C@@H](C)NCCCc2ccccc2Cl)c1 | 66.2% |
| CN(C)CCC=C1c2ccccc2COc2ccc(CC(=O)O)cc21 | 98% |
| NC(=O)c1ccc2nc(-c3ccc(Oc4ccc(Cl)cc4)cc3)[nH]c2c1 | 38% |
| CCC(CC)[C@H](NC(C)=O)[C@@H]1[C@H](O)[C@@H](C(=O)O)C[C@@H]1N=C(N)N | 105% |

| SMILES | viability (% of control) |
| --- | --- |
| COc1cc(N2CCC(N3CCN(C)CC3)CC2)ccc1Nc1ncnc(Nc2ccccc2S(=O)(=O)C(C)C)n1 | 6.26% |
| O=C1c2ccccc2-[n+]2ccc3c([nH]c4ccccc43)c21 | 3.57% |
| CC(C(=O)O)c1ccc(-c2ccccc2)c(F)c1 (stereo not drawn) | 96.9% |
| COc1ccc2c3c1OC1C[C@@H](O)C=C[C@@]31CCN(C)C2 (stereo partly drawn) | 96.5% |
| CO[C@H]1C[C@@H]2CC[C@@H](C)[C@@](O)(O2)C(=O)C(=O)N2CCCC[C@@H]2C(=O)O[C@H]([C@H](C)C[C@@H]2CC[C@H](OP(C)(C)=O)[C@H](OC)C2)CC(=O)[C@H](C)C=C(C)[C@@H](O)[C@@H](OC)C(=O)[C@H](C)C[C@H](C)C=CC=CC=C1C | 5.8% |
| O=C1C[C@@H](c2ccc(O)cc2)Oc2cc(O)cc(O)c21 | 103% |
| O=C(Nc1c(Cl)cncc1Cl)c1ccc(OC(F)F)c(OCC2CC2)c1 | 105% |
| CC(C)(C)OC(=O)N[C@H]1CCCCCC=C[C@@H]2C[C@@]2(C(=O)NS(=O)(=O)C2CC2)NC(=O)[C@@H]2C[C@@H](OC(=O)N3Cc4cccc(F)c4C3)CN2C1=O | 99.3% |
| CC(=NNC(=S)N1CCC1)c1ccccn1 | 9.75% |
| O=C(O)c1ccccc1C(=O)Nc1ccc(-c2ccccc2)cc1 | 111% |
| CC=C(C)C(=O)O[C@H]1C(C)=C[C@]23C(=O)[C@@H](C=C(CO)[C@@H](O)[C@]12O)[C@H]1[C@@H](C[C@H]3C)C1(C)C | 12.7% |
| CN(C[C@@H]1COCCO1)S(=O)(=O)Nc1ccc2ccc3ncc(-c4cnn(C)c4)cc3c(=O)c2c1 | 7.57% |
| O=C(OCC#CCSc1nnc(-c2cccc3ccccc23)o1)c1cc2ccccc2s1 | 118% |
| NC[C@@H]1O[C@@H](O[C@H]2[C@@H](O)[C@H](O[C@@H]3[C@@H](O)[C@@H](N)C[C@H](N)[C@H]3O[C@H]3O[C@H](CN)[C@@H](O)[C@@H](O)[C@H]3N)O[C@H]2CO)[C@H](N)[C@@H](O)[C@@H]1O | 147% |
| Cc1nc(N)sc1-c1ccnc(Nc2ccc(N3CCOCC3)cc2)n1 | 6.5% |
| Oc1ccc(C2CCN(c3ccnc4ccccc34)CC2)cc1O | 5.01% |
| CC1(C)O[C@H]2C[C@@H]3[C@H]4CCC5=CC(=O)C=C[C@]5(C)[C@@]4(F)[C@@H](O)C[C@]3(C)[C@]2(C(=O)CO)O1 | 8.18% |
| O=C(NC1CCOCC1)c1ccc(-c2cc(-c3cn[nH]c3-c3ccccn3)ccn2)cc1 | 131% |
| N#CC1(c2ccc(NC(=O)c3cccnc3NCc3ccncc3)cc2)CCCC1 | 93.1% |
